In the library only some 7% were active in any assay of this set; here they are far more common.
D3 ag: qHTS of D3 Dopamine Receptor Agonist: qHTS. D(3) dopamine receptor (Homo sapiens), P35462. D3R DiscoveRx beta-arrestin cells, luminescence, 90 min. max activation, %. 410,000 tested, 0.58% active; in the data active = max activation above about 30%
Target sequence (P35462 whole entry, looked up): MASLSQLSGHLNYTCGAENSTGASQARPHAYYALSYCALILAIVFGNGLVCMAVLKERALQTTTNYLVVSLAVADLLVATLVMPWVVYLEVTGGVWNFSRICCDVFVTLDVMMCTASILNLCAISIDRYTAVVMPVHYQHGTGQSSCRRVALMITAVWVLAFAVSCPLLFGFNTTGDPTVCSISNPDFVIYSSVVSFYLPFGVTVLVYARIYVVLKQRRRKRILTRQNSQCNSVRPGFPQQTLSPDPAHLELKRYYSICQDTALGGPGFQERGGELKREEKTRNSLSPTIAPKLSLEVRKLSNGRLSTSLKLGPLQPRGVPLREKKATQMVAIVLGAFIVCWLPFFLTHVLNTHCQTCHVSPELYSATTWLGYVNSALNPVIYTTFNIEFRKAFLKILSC
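Agonist-mode cell screen: cells plated at 1500/well and incubated overnight at 37 °C, then exposed to library compounds for 90 min at 37 °C. Detection reagent was added for 30–60 min at room temperature, and luminescence was read.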
S2 tox: Viability Counterscreen for Primary qHTS for Inhibitors of ATXN expression; S2 cells (HEK-293 line with an ATXN2-luciferase reporter) viability, CellTiter-Fluor protease fluorescence, 24 h; Potency, µM (series often up to 56.7 µM), actives largely listed as cytotoxic; 400,000 tested, 0.49% active; AID 651635, 2014; also: nearly all actives have a fitted effect of over 40% in size
ATXN2 expr inh: Primary qHTS for Inhibitors of ATXN expression | 360,000 tested, 0.72% active | HEK-293 ATXN2-luciferase reporter, luminescence, 24 h | Potency, µM (doses to about 57 µM), usual class: inhibitors; also: nearly all actives have a fitted effect of over 55% in size
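qHTS (up to 57 uM final) was run with 24 h compound exposure of reporter cells at 37 °C. Each well was multiplexed: SteadyGlo luminescence measured ATXN2-luciferase expression after a fluorogenic Gly-Phe-AFC viability readout (25 uM final).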
IL1B secr inh: qHTS for Inhibitors of Inflammasome Signaling: IL-1-beta AlphaLISA Primary Screen. activity change, % at 57.5 µM. THP-1 LPS/ATP IL-1B secretion, AlphaLISA, 16 h; active compounds read low. 360,000 tested, 4.7% active; in the data active = activity change below about -50%; inconclusive = mostly about -30% to -49%
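THP-1 cells pretreated 1 hr with compounds (up to 57.5 uM final), then stimulated with LPS (250 ng/mL final) plus ATP (1.25 mM final); secreted IL-1B measured by AlphaLISA after 16 hr, decreased signal indicating inhibition.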
DRD3 antagonist: qHTS of D3 Dopamine Receptor Antagonist: qHTS; 360,000 tested, 2.5% active; D3R cells, DiscoveRx beta-arrestin luminescence, antagonist mode; active compounds read low; D(3) dopamine receptor (Homo sapiens), P35462; max response, negative = inhibition, %; in the data active = max response below about -50%; inconclusive = no clear call, values can overlap the other calls
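Cells expressing the human receptor were seeded at 1500 cells/well, incubated overnight at 37 degrees C in 5% CO2, then exposed to library compounds with dopamine controls for 90 minutes at 37 degrees C before luminescent detection.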
Integrin act MD: qHTS for Activators of Integrin-Mediated Alleviation for Muscular Dystrophy. alpha7betagal myoblasts, beta-gal FDG fluorescence, 48 h. Potency, µM (doses to about 38.3 µM), usual class: activators. 350,000 tested, 0.064% active; also: nearly all actives have a fitted effect of over 60% in size
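Alpha7betagal+/- myoblasts (passage 13) were plated 16-24 hr, then exposed to compounds (1:260 dilution of DMSO stock) for 48 hours at 37C. After MPER lysis, β-galactosidase reporter activity was read as FDG fluorescence (ex 480/em 540) after 30 minutes.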
Large screens that a line does not name were inactive. Unless noted, calls follow the shape of the dose curve; as a rule, active = well fitted curve in the direction sought with a large enough effect; inconclusive = small, poorly fitted or top-dose-only effect, or another doubt; inactive = no such curve, though single readings can be large; an effect the other way counts as inactive or inconclusive.

CN(C)CC(=O)c1c(N)n(Cc2ccccc2)c(=O)n(C)c1=O	none
COc1ccc(N=Cc2nc(-c3ccccc3)oc2OC(C)=O)cc1	none (no result: ATXN2 expr inh)
Cc1ccn2c(Nc3ccccc3C)c(-c3ccncc3)nc2c1	S2 tox inconclusive, IL1B secr inh -88.7
COCCNC(=O)C12CC3CC(C1)CC(c1ccccc1)(C3)C2	none
O=C(NCCN1CCN(c2ccccc2F)CC1)C1CC(=O)N(C2CCCC2)C1 (stereo not drawn)	DRD3 antagonist -66
O=C(O)COc1cnc2ccccc2n1	none
O=C(/C=C/c1cccc([N+](=O)[O-])c1)Nc1cccc(NC(=O)c2ccco2)c1	S2 tox inconclusive, ATXN2 expr inh inconclusive, IL1B secr inh -95
CCC1CCCCN1CCCNC(=O)c1ccc(N2CCOCC2)c(NS(=O)(=O)c2ccc(OC)cc2)c1 (stereo not drawn)	none
COc1cccc(NC(=O)N2CCN(c3nc(-c4cccc(OC)c4)cs3)CC2)c1	S2 tox 14µM (no result: ATXN2 expr inh)
COc1cccc(NC(=O)Cn2nc(Cc3cccnc3)c3ccccc3c2=O)c1	IL1B secr inh inconclusive
CC(C)N=C(N)/N=C(\N)Nc1ccc(Cl)cc1	none (no result: IL1B secr inh, DRD3 antagonist, Integrin act MD)
Nc1nc(SCC(=O)Nc2cccc(F)c2)n[nH]1	S2 tox inconclusive (no result: ATXN2 expr inh)
CCOc1ccccc1NC(=O)CSc1n[nH]c(=O)n1-c1ccccc1	none
COc1ccccc1-c1nnc2sc(COc3ccccc3)nn12	none
COCCNCc1ccccc1	none
COc1ccc(C2CC(=O)n3nc(C45CC6CC(CC(C6)C4)C5)nc3S2)cc1OC (stereo not drawn)	none
COCCNC(=O)c1c(CS(=O)(=O)c2ccccc2)noc1C(=O)NCc1ccccc1	D3 ag 36
O=C(NCc1ccccc1)c1onc(CSc2ccccc2)c1C(=O)NCC1CC1	IL1B secr inh -52
O=C(NCCCN1CCN(c2ccccc2F)CC1)C1CCCN(S(=O)(=O)c2cnc[nH]2)C1 (stereo not drawn)	DRD3 antagonist -71
CSc1nc(NCc2ccccc2)c2c3c(sc2n1)CN(C)CC3	IL1B secr inh inconclusive, DRD3 antagonist -76.0
COC(=O)C1=C(C(=O)OC)SC(=C2C(=S)C(C)(C)N(C(=O)C(C)C)c3ccccc32)S1	S2 tox inconclusive, IL1B secr inh -66.1
COc1cc(/C=C/C(=O)O)ccc1S(=O)(=O)N1CCCc2ccccc21	none
COC(=O)C1(C(=O)OC)C[C@H](/C=C/c2ccccc2)N(Cc2ccccc2OC)[C@@H]1c1ccccc1	none (no result: S2 tox, ATXN2 expr inh, Integrin act MD)
CN(CC(=O)Nc1ccc(C#N)cc1)Cc1ccc(Cl)cc1	DRD3 antagonist inconclusive
O=C(Nc1cccc2ncccc12)c1cccc(Br)c1	none
Cc1cc(NS(=O)(=O)c2ccc(NC(=O)C(C(C)C)N3C(=O)c4ccccc4C3=O)cc2)nc(C)n1 (stereo not drawn)	DRD3 antagonist -75
COc1ccc(-c2nnc(SCC#N)o2)cc1	IL1B secr inh inconclusive
CC1=C(C(=O)N(C(C)C)C(C)C)CC(CC(=O)NCCCCc2ccccc2)C(=O)N1Cc1ccccc1 (stereo not drawn)	S2 tox inconclusive, DRD3 antagonist inconclusive
CCCN1CCN(CCCNC(=O)c2ccc3nc(N4CCC(C)CC4)sc3c2)CC1	DRD3 antagonist inconclusive
C[n+]1c(/C=C/c2ccc(O)cc2)ccc2ccccc21	IL1B secr inh inconclusive, DRD3 antagonist inconclusive (no result: S2 tox)
COc1cccc(Cc2nc3ccccc3nc2SCC(=O)Nc2cc(OC)ccc2OC)c1	none (no result: IL1B secr inh, DRD3 antagonist, Integrin act MD)
COc1ccc(NCC(=O)N/N=C(\C)c2cc3ccccc3o2)cc1	IL1B secr inh -55
CCCCOc1ccc(CSC2=NCCN2)cc1[N+](=O)[O-]	S2 tox inconclusive, IL1B secr inh -99.0 (no result: ATXN2 expr inh)
CCOc1ccccc1N1CCN(Cc2cn[nH]c2-c2ccc(F)cc2)CC1	DRD3 antagonist -84
CCOC(=O)N1CCN(CC(=O)Nc2c(C(=O)OC)[nH]c3ccc(Cl)cc23)CC1	none
O=C(CCCc1ccccc1)c1ccc2c(c1)OCCO2	ATXN2 expr inh 10µM
Cc1ccc(S(=O)(=O)CCN2CCN(c3ccccn3)CC2)cc1	DRD3 antagonist inconclusive
O=C1C=CC(=Nc2cccc3c2C(=O)c2ccccc2-3)O1	IL1B secr inh -93
C/C(=N\Nc1ncnc2sc(C)c(C)c12)c1ccccn1	S2 tox inconclusive, ATXN2 expr inh 0.28µM
Cc1ccc(Cc2c(-c3ccc(Cl)cc3)nc3cc(C)ccn23)cc1	S2 tox inconclusive, DRD3 antagonist inconclusive
COc1cc2nc(N(CCCN(C)C)C(=O)c3ccc(S(=O)(=O)N(C)C4CCCCC4)cc3)sc2cc1OC	S2 tox inconclusive, IL1B secr inh -79
COc1cc(OC)c(NC(=O)C(C)n2nc(-c3ccc(C)c(C)c3)ccc2=O)cc1Cl (stereo not drawn)	ATXN2 expr inh inconclusive (no result: S2 tox, IL1B secr inh, DRD3 antagonist, Integrin act MD)
COc1ccc(-c2c[n+]3c4n2CCCCC4=C(c2ccc(Br)cc2)C3)cc1	S2 tox inconclusive, ATXN2 expr inh inconclusive, IL1B secr inh -98
CCCCC1=CC2=C(c3ccco3)C(=O)C(C)(OC(=O)c3ccc(OC)cc3)C(=O)C2=CN1CCCOC(C)C (stereo not drawn)	S2 tox inconclusive, DRD3 antagonist -83
CCCOc1ccc(CC(=O)NNC(=S)Nc2ccccc2)cc1Br	DRD3 antagonist -56
CCN(CC)CC(=O)Nc1ccc(Oc2ccc(NC(=O)CN(CC)CC)cc2)cc1	IL1B secr inh -58
CCOc1cc(/C=C2\SC(=N)N(c3nccs3)C2=O)ccc1OCCN1CCOCC1	S2 tox inconclusive, ATXN2 expr inh 22µM
N#Cc1cccc2c1-c1ccccc1/C2=N/NC(N)=S	S2 tox inconclusive, IL1B secr inh -58
Cc1cc(C(=O)NNC(=O)CCN2CCN(c3ccccc3)CC2)c2ccccc2n1	DRD3 antagonist inconclusive
COc1ccc(C(CCN2CCN(c3ccccc3)CC2)c2c(OC)cc(OC)c3c(-c4ccccc4)cc(=O)oc23)cc1 (stereo not drawn)	DRD3 antagonist -53
CC(C)(CNc1ccc(S(=O)(=O)C(F)(F)F)cc1[N+](=O)[O-])N1CCOCC1	IL1B secr inh -53
CC(=O)c1cccc(N/C=C\C(=O)c2ccc(C)cc2)c1	none
CCN(CC)CCCNC(=O)c1cc2c(-c3cccc(OC)c3)nn(C)c2s1	IL1B secr inh inconclusive, DRD3 antagonist -82.2 (no result: ATXN2 expr inh)

Source: PubChem
